# Records with an inconclusive call do not appear. Activity calls are given as the source filed them. Unless noted, no stated cut-off is given here; in the data, active means inhibition above about 80%; inactive means the rest.
# Tests used:
# [1] = viability loss in pontine glioma line – cell-based, JHH-DIPG-1, MIPE4.0, CellTiter-Glo, qHTS, dose response (AID 1347062; cut-off not given, nearly all actives have AC50 up to about 27 µM;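 on AC50: cells exposed to compound for two days before readout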); settings: JHH-DIPG-1 viability, CellTiter-Glo ATP luminescence
# [2] = viability loss in pontine glioma line – cell-based, SU-DIPG-IV, MIPE4.0, CellTiter-Glo, qHTS, dose response (AID 1347063; cut-off not given, nearly all actives have AC50 up to about 30 µM;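 further: compound exposure lasted 48 hours before the viability readout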); settings: CellTiter-Glo ATP luminescence
# [3] = galactose survival enhancers in mitochondrial complex I cybrids – cell-based, galactose medium, ATP luminescence, primary screen (AID 1645843;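 active means z-score of at least 1.8 in each of two replicates, scored against plate mean and spread of sample wells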;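 further: positive z means more ATP and so rescue of galactose-driven cybrid death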); settings: complex I mutant cybrid cells, 72 h, stronger effect = higher value
# [4] = growth inhibition, single agents and combos, LFS_MB_1R, cell-based, cisplatin or BGB combos, synergistic combos for chromothripsis tumors (AID 1671452); settings: LFS_MB_1R medulloblastoma cells, stronger effect = higher value;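 further: cells exposed for 96 hours before readout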
# [5] = growth inhibition, single agents and combos, CRL2098, cell-based, BGB or cisplatin IC20 combos, synergistic combos for chromothripsis tumors (AID 1671454); settings: CRL2098 osteosarcoma cells, drug combinations, stronger effect = higher value;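 further: cells exposed for 96 h before readout; 0% = vehicle DMSO and 100% = killing by high DMSO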
# [6] = growth inhibition, single agents and combos, HD-MB03, cell-based, BGB or cisplatin IC20 combos, synergistic combos for chromothripsis tumors (AID 1671455; in the data active means inhibition above about 83%;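 further: 0% = vehicle DMSO and 100% = high DMSO as cytotoxic control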); settings: HD-MB03 medulloblastoma cells, stronger effect = higher value
# [7] = growth inhibition, single agents and combos, UWB1.289, cell-based, BGB or cisplatin combos, synergistic combos for chromothripsis tumors (AID 1671456); settings: UWB1.289 ovarian carcinoma cells, stronger effect = higher value;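 further: cells exposed to compound for four days; 0% = vehicle DMSO and 100% = killing by high DMSO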
# [8] = growth inhibition, single agents and combos, LFS_MB_2R, cell-based, cisplatin combos, synergistic combos for chromothripsis tumors (AID 1671457); settings: LFS_MB_2R medulloblastoma cells, stronger effect = higher value;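 further: cells exposed to compound for four days before readout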
# [9] = UWB1.289_BRCA1 ovarian cancer growth, cell-based, BGB or cisplatin combinations (AID 1671459); settings: UWB1.289 BRCA1 ovarian carcinoma, drug combinations, stronger effect = higher value
# [10] = drug combination toxicity in non-malignant astrocytes – cell-based, BGB or cisplatin IC20 combos, cytotoxicity control for chromothriptic childhood tumor combination screen (AID 1671460); settings: Human astrocytes, viability inhibition, drug combinations, at 0.5 µM, stronger effect = higher value;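 further: cells exposed to compounds for 96 hours before viability readout; 0% = vehicle and 100% = killing control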
# [11] = BT084 cell growth, single and combined drugs, ICGC_MB145, cisplatin and BGB IC40 combos (AID 1671461); settings: BT084 medulloblastoma cells, drug combinations, stronger effect = higher value;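 further: cells exposed to drugs for 96 hours; 0% = vehicle DMSO and 100% = high DMSO full killing control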
# [12] = RCMB18 cell growth, single agent and combined, cisplatin and BGB IC40 combos (AID 1671462); settings: RCMB18 medulloblastoma cells, stronger effect = higher value;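 further: cells exposed to compound for four days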
# [13] = CRL1545 cell growth, single agent and combined, cisplatin and BGB IC20 combos (AID 1671464); settings: CRL1545 osteosarcoma cells, stronger effect = higher value;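 further: cells exposed to compound for 96 hours before readout; 0% = vehicle DMSO and 100% = high DMSO killing control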
# [14] = viability loss in pontine glioma line – cell-based, SU-DIPG-XIII, MIPE5.0, CellTiter-Glo, qHTS, dose response (AID 1347064; cut-off not given, nearly all actives have AC50 up to about 23 µM;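 further: cells exposed to compound for 48 hours before the viability read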); settings: CellTiter-Glo ATP luminescence
# [15] = viability loss in pontine glioma line – cell-based, SU-DIPG-XXV, MIPE5.0, CellTiter-Glo, qHTS, dose response (AID 1347065; cut-off not given, nearly all actives have AC50 up to about 26 µM;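 further: cells exposed to compound for 48 hours before ATP readout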); settings: CellTiter-Glo ATP luminescence
# [16] = JHH-DIPG-1 glioma cell viability, MIPE5.0 library, CellTiter-Glo luminescence, qHTS (AID 1347067; cut-off not given, nearly all actives have AC50 up to about 26 µM;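 further: cells exposed to compound for 48 hours before readout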); settings: JHH-DIPG-1 glioma viability, CellTiter-Glo ATP luminescence
# [17] = growth inhibition of DIPG cells – cell-based, MIPE5.0 library, qHTS (AID 1347068; cut-off not given, nearly all actives have IC50 up to about 30 µM;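 on IC50: cells exposed to compound for 48 hours before viability readout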); settings: SU-DIPG-XXV viability
# [18] = target: Mitogen-activated protein kinase 7 (Homo sapiens) (UniProt Q13164); experiment: Gal4-ERK5 driven luciferase induction – cell-based, HTS, primary screen (AID 1508626;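 active means luciferase signal above three times the same-plate solvent-only control wells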;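 further: luciferase driven by Gal4-ERK5 fusion binding five Gal4 sites before minimal TATA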); settings: HeLa Gal4-ERK5 transactivation, 18 h, at 5 µM, stronger effect = higher value
# Sequence of Mitogen-activated protein kinase 7 (Homo sapiens) (Q13164 whole entry, looked up, the tested form may be a part): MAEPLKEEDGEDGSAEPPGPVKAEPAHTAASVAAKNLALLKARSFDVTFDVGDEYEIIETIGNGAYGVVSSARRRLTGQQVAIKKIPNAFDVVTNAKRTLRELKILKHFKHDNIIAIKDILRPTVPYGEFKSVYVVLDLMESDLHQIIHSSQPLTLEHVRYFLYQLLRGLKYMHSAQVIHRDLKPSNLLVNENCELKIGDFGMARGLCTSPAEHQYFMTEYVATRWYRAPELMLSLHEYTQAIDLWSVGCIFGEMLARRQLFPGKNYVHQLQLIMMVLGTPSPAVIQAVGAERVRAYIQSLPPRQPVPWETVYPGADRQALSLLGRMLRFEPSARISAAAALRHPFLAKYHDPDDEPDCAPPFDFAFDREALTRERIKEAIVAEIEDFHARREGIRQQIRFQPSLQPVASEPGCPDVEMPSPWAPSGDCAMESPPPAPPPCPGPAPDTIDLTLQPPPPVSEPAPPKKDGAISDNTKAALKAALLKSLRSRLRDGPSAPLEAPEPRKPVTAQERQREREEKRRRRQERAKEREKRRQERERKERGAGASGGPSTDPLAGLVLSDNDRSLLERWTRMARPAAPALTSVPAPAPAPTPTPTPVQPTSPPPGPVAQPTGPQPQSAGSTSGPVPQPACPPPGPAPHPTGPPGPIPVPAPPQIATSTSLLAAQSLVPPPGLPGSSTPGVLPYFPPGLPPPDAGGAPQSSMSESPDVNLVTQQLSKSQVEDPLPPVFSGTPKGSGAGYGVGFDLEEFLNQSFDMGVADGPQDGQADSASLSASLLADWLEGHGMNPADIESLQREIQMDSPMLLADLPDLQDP
# [19] = measured here: combination with BGB IC40, at 0.05 µM
# [20] = measured here: combination with cisplatin, at 0.5 µM
# [21] = measured here: combination with cisplatin, at 5 µM
# [22] = measured here: combination with BGB at IC20, at 0.5 µM
# [23] = measured here: combination with cisplatin at IC20, at 0.5 µM
# [24] = measured here: combo with BGB at IC20, at 0.5 µM
# [25] = measured here: combo with cisplatin at IC20, at 0.5 µM
# [26] = measured here: inhibition with BGB combination, at 0.05 µM
# [27] = measured here: inhibition with cisplatin combination, at 0.05 µM
# [28] = BGB combination, concentration series, at 5 µM
# [29] = cisplatin combination, concentration series, at 5 µM
# [30] = measured here: combo with BGB IC20
# [31] = measured here: combo with cisplatin IC20
# [32] = cisplatin combination, at 0.5 µM
# [33] = measured here: BGB IC40 combination 0.05 uM, at 0.05 µM
# [34] = measured here: BGB IC40 combination, at 0.05 µM
# [35] = measured here: with BGB IC20 combination, at 0.5 µM
# [36] = measured here: with cisplatin IC20 combination, at 0.5 µM
structure (smiles),measurement,setting,value
CN1CCN(c2c(F)cc3c(=O)c(C(=O)O)cn(CCF)c3c2F)CC1,outcome,[1],inactive
same,outcome,[2],inactive
same,z-score,[3],0.245 (inactive)
same,inhibition,[4]; at 0.5 µM,-3.54% (inactive)
same,inhibition,[4]; [19],5.98%
same,inhibition,[4]; [20],2.19%
same,inhibition,[4]; [21],-16.1%
same,inhibition,[5]; at 0.5 µM,11.6% (inactive)
same,inhibition,[5]; [22],-0.381%
same,inhibition,[5]; [23],26.4%
same,inhibition,[6]; at 0.5 µM,6.76% (inactive)
same,inhibition,[6]; [24],8.44%
same,inhibition,[6]; [25],5.72%
same,inhibition,[7]; at 0.5 µM,9.66% (inactive)
same,inhibition,[7]; [26],-0.955%
same,inhibition,[7]; [27],3.11%
same,inhibition,[8]; at 0.5 µM,7.8% (inactive)
same,inhibition,[8]; [20],7.66%
same,inhibition,[8]; [21],-16.2%
same,inhibition,[9]; [28],7.04%
same,inhibition,[9]; at 0.5 µM,5.73% (inactive)
same,inhibition,[9]; [29],-0.678%
same,inhibition,[10],5.13% (inactive)
same,inhibition,[10]; [30],2.15%
same,inhibition,[10]; [31],3.47%
same,inhibition,[11]; at 0.5 µM,-2.41% (inactive)
same,inhibition,[11]; [32],-7.17%
same,inhibition,"[11]; cisplatin combination, at 5 µM",4.75%
same,inhibition,[11]; [33],34.4%
same,inhibition,"[11]; single agent, at 5 µM",1.35%
same,inhibition,[12]; at 0.5 µM,18.3% (inactive)
same,inhibition,"[12]; cisplatin combo, at 5 µM",48%
same,inhibition,[12]; [34],-3.02%
same,inhibition,[12]; [20],34.2%
same,inhibition,"[12]; single agent, at 5 µM",-5.57%
same,inhibition,[13]; at 0.5 µM,-0.47% (inactive)
same,inhibition,[13]; [35],-8.63%
same,inhibition,[13]; [36],1.43%
same,inhibition,"[13]; single agent, at 0.05 µM",8.93%
same,inhibition,"[13]; single agent, at 5 µM",2.13%
COc1cccc2c1C(=O)c1c(O)c3c(c(O)c1C2=O)C[C@@](O)(C(C)=O)C[C@@H]3O[C@H]1C[C@H](N)[C@H](O)[C@H](C)O1,AC50,[1],33.2 nM (active)
same,AC50,[2],46.9 nM (active)
same,AC50,[14],742 nM (active)
same,AC50,[15],742 nM (active)
same,AC50,[16],742 nM (active)
same,IC50,[17],3320 nM (active)
same,luciferase signal,[18],300 AU (active)
same,z-score,[3],-2.16 (inactive)
O=C(CCCCCCC(=O)Nc1ccccc1)NO,AC50,[1],3720 nM (active)
same,AC50,[14],1180 nM (active)
same,AC50,[15],833 nM (active)
same,AC50,[16],1480 nM (active)
same,outcome,[17],inactive
same,inhibition,[4]; at 0.5 µM,17.4% (inactive)
same,inhibition,[4]; [19],-3.43%
same,inhibition,[4]; [20],21.7%
same,inhibition,[4]; [21],83.1%
same,inhibition,[5]; at 0.5 µM,-45.6% (inactive)
same,inhibition,[5]; [22],-78.4%
same,inhibition,[5]; [23],-12.2%
same,inhibition,[6]; at 0.5 µM,22% (inactive)
same,inhibition,[6]; [24],21%
same,inhibition,[6]; [25],48.3%
same,inhibition,[7]; at 0.5 µM,14.7% (inactive)
same,inhibition,[7]; [26],-38.8%
same,inhibition,[7]; [27],-24.2%
same,inhibition,[8]; at 0.5 µM,-2.63% (inactive)
same,inhibition,[8]; [20],3.49%
same,inhibition,[8]; [21],79.7%
same,inhibition,[9]; [28],69.1%
same,inhibition,[9]; at 0.5 µM,9.38% (inactive)
same,inhibition,[9]; [29],84.7%
same,inhibition,[10],-0.71% (inactive)
same,inhibition,[10]; [30],-2.1%
same,inhibition,[10]; [31],-2.33%
same,inhibition,[11]; at 0.5 µM,10.3% (inactive)
same,inhibition,[11]; [32],36%
same,inhibition,"[11]; cisplatin combination, at 5 µM",98.4%
same,inhibition,[11]; [33],-23.4%
same,inhibition,"[11]; single agent, at 5 µM",87.4%
same,inhibition,[12]; at 0.5 µM,14.4% (inactive)
same,inhibition,"[12]; cisplatin combo, at 5 µM",93.4%
same,inhibition,[12]; [34],-14.3%
same,inhibition,[12]; [20],47.6%
same,inhibition,"[12]; single agent, at 5 µM",78.3%
same,inhibition,[13]; at 0.5 µM,74.5% (inactive)
same,inhibition,[13]; [35],65.9%
same,inhibition,[13]; [36],78.3%
same,inhibition,"[13]; single agent, at 0.05 µM",-34.3%
same,inhibition,"[13]; single agent, at 5 µM",88.9%
